From PubChem
HCMV inh = blocks human cytomegalovirus replication | actives 4.5% (n = 410,000) | HFF cells, HCMV-luciferase reporter, 72 h; stronger effect = lower value | AID 1259415 | activity change, negative = inhibition, % at 57.5 µM; in the data active = activity change below about -60%; inconclusive = no clear call, values can overlap the other calls; inactive = above about -39%
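Cell-based, HFFs, 1000 cells/well, 16 h 37C; cpds in DMSO + HCMV-luc, MOI 1 PFU/cell; 72 h 37C; OneGlo luminescence after 5 min RT; norm. to buffer vs Salinomycin 10uM.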
Pf growth 96h = P. falciparum growth inhibition at 96 hours; Potency, µM (series often up to 28.7 µM), without a hit: at the highest dose activity change, negative = inhibition, usual class: inhibitors; AID 504834; P. falciparum luciferase reporter growth, 96 h; actives 6.9% (n = 320,000); also: potency is read from the fitted curve at half-maximal effect
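Two-generation exposure (96 h) targets delayed-death phenotype. Reporter parasites carrying integrated firefly luciferase, in red cells at 2% hematocrit and 0.05% parasitemia final, kept at 37 C, 5% CO2; luminescence loss indicates inhibition.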
MARV entry inh = blocks Marburg virus binding to or entry into cells; Potency, µM (series often up to 37.8 µM), for the others: at the highest dose activity change, negative = inhibition, hits mostly inhibitors; Marburg virus pseudotyped entry inhibition, cell reporter; actives 1.8% (n = 300,000); calls by dose curve; tested in HEK293 cells; also: potency is read from the fitted curve at half-maximal effect
Pf growth 48h = inhibits P. falciparum growth in the first generation, 48 h; P. falciparum luciferase growth in erythrocytes, 48 h; AID 504832; actives 5.9% (n = 310,000); Potency, µM (series often up to 28.7 µM), for the others: top-dose activity change, negative = inhibition, usual class: inhibitors; also: potency is read from the fitted curve at half-maximal effect
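Luminescence readout; reporter = integrated firefly luciferase in P. falciparum. RBC culture at 2% hematocrit, 0.1% parasitemia final, 37 C/5% CO2; decreased signal taken as growth inhibition.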
Lassa entry inh = Lassa virus entry inhibition; AID 540256; actives 1.2% (n = 300,000); Potency, µM (doses to about 37.9 µM), for the others: at the top dose activity change, negative = inhibition, usual class: inhibitors; Lassa virus pseudotype entry inhibition, cell reporter; calls by dose curve; tested in HEK293 cells; also: potency is read from the fitted curve at half-maximal effect; nearly all actives have a fitted effect of over 50% in size
HCV inhibitor = HCV inhibition. Huh7.5.1 HCVcc-Cre infection, luciferase reporter, 44 h. Potency, µM (doses to about 41.8 µM), without a hit: top-dose activity change, negative = inhibition, actives largely listed as inhibitors. actives 3.4% (n = 340,000). AID 651820; also: potency is read from the fitted curve at half-maximal effect
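Whole-lifecycle infectious HCVcc-Cre system; cells 1,000/well, compound then virus (~0.5 moi) added 4 h after plating, 44 h culture. Luciferase read 15 sec following 15 min substrate incubation, room temp.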
* = called active by the depositor; ? = inconclusive; / = not tested or not shown; [ ] = another dose, or the depositor's remark. In the library only some 14% were active in any assay of this set; here they are far more common. Unless noted, calls follow the shape of the dose curve; as a rule, active = well fitted inhibition curve with a large enough effect; inconclusive = small, poorly fitted or top-dose-only effect, or another doubt; inactive = no such curve, though single readings can be large or run the other way. % is scaled to controls: 0 for no effect and ±100 for the full control effect.

SMILES	HCMV inh	Pf growth 96h	MARV entry inh	Pf growth 48h	Lassa entry inh	HCV inhibitor
N#CCSc1nc(Nc2ccc3c(c2)OCO3)c2ccccc2n1	-63*	-5%	?	?	-17%	8.9µM*
N#Cc1c(C(F)(F)F)cc(=O)n2c1[nH]c1ccccc12	-96*	0%	?	2%	?	?
CC(C)CCNc1nc2c(c(=O)n(Cc3cccc(F)c3)c(=O)n2C)n1C	-25	12µM*	-27%	?	-6%	?
c1csc(-c2nc(N3CCOCC3)c3ccccc3n2)c1	-8	4%	?	-1%	-26%	11µM*
COC(=O)c1cccc(NC(=O)CCN2C(=O)NC(C)(C)C2=O)c1	-4	/	/	/	/	/
CCOC(=O)c1cnc(-n2nc(C)cc2C)nc1Nc1ccc(N(C)C)cc1	-5	3.3µM*	?	5.2µM*	7.3µM*	?
CN1C(=O)C(C)(C)c2cc(S(=O)(=O)N3CCC(C(=O)Nc4ccc(Cl)cc4)CC3)ccc21	?	45%	/	2%	/	3%
O=C(Nc1ccccc1C(F)(F)F)N1CCC2(CC1)Oc1ccccc1C(=O)N2Cc1ccccc1F	-74*	/	?	/	/	/
CN(Cc1ccccc1)C(=O)c1ccc(Nc2nc(C(N)Cc3ccccc3)cs2)nc1 (stereo not drawn)	-29	/	/	/	/	/
COc1ccc(N(CC(=O)N2CCN(c3cccc(OC)c3)CC2)S(=O)(=O)c2c(C)noc2C)cc1	-26	/	-17%[46.1 µM]	/	?	/
CCN(CC)C(=O)c1ccc(NC(=O)c2ccc(-c3nn(C)c(=O)c4ccccc34)cc2)cc1	20	10µM*	?	9%	13%	-14%
Cc1ccc(/C=N/Nc2nc3ccccc3s2)o1	-15	?	?	271%	3.2µM*	-2%
COc1ccc(C(CCNCc2ccc(OC(C)C)cc2)C(C)C)cc1 (stereo not drawn)	-79*	?	?	?	?	?
COc1cccc(CNc2ncnc3onc(-c4ccc(F)cc4)c23)c1	-16	/	/	/	4%[46.1 µM]	/
CC(C)C[C@@H](N)C(=O)O	/	?	/	-4%	/	/
O=c1cc(-c2ccccc2)[nH]c2nc3ccccc3n12	220	?	5.8µM*	?	?	-13%
CCCCNc1nnc(SCC(=O)c2c(N)n(CCC)c(=O)[nH]c2=O)s1	?	9.3µM*	/	12µM*	/	4%
CC(C)Oc1ccc(S(=O)(=O)N2CCOCC2)cc1NC(=O)CSc1nnc(C2CC2)n1C	-1	/	/	/	/	/
CC(C)c1ccc(C2c3[nH]c4ccccc4c3C[C@H]3C(=O)N(c4ccccc4C(=O)N4CCC[C@@H]4C(=O)O)C(=O)N23)cc1 (stereo partly drawn)	-14	8.3µM*	/	9.3µM*	/	1%
Cc1c(N=C2NN=C(c3ccc(Cl)cc3)CS2)c(=O)n(-c2ccccc2)n1C	-23	?	7%[46.1 µM]	?	-16%	-5%
Cc1c(Cl)cccc1NC(=O)Cn1c(=O)nc(-c2ccccc2)c2ccccc21	-87*	/	/	/	-5%[46.1 µM]	/
O=C(CN1CCN(c2ccc(Cl)cc2)CC1)NCc1ccccc1	-12	-6%	?	10%	6.3µM*	?
CCc1cccc(NC(=O)CN2C(=O)COc3ccc(S(=O)(=O)N4CCC(C)CC4)cc32)c1	-3	/	/	/	-11%[46.1 µM]	/
CCCNC(=O)c1ccccc1NC(=O)c1ccc(CSc2ccccc2)cc1	9	?	?	13µM*	?	?
CCOC(=O)CSc1nnc2n1C(C)(C)Cc1ccccc1-2	0	?	-1%	-13%	13%	-4%
SMILES	HCMV inh	Pf growth 96h	MARV entry inh	Pf growth 48h	Lassa entry inh	HCV inhibitor
Cc1ccc(N(CC(=O)Nc2ccccc2-c2ccccc2)S(=O)(=O)c2ccccc2)c(C)c1	?	?	?	12µM*	?	-22%
Nc1ccc(Nc2nc(-c3ccncc3)cs2)cc1	-99*	/	?	-33%	?	7.9µM*
Cc1ccn2c(NC3CCCC3)c(-c3ccncc3)nc2c1	0	?	/	37%	/	?
CCCCC(C(=O)NC1CCCC1)N(Cc1ccccc1)C(=O)c1snc(C(N)=O)c1N (stereo not drawn)	-61*	0%	?	?	?	?
CN(C)c1ccc(C(=O)Nc2sc(Nc3ccccc3)nc2C(N)=O)cc1	-14	/	/	/	-28%[46.1 µM]	/
O=[N+]([O-])c1ccc2nc(-c3ccc(Cl)cc3)[nH]c2c1	-62*	-104%	?	?	?	-6%
Cc1cc(C)nc(N(C#N)CC(=O)c2ccccc2)n1	-24	/	?	0%	?	16µM*
CCOC(=O)c1cc(OC(=O)c2cc(OC)cc(OC)c2)n(-c2ccccc2)n1	-12	/	17%[46.1 µM]	/	3%[46.1 µM]	/
Cc1cccc(C(=O)OCc2cc(=O)n3nc(C4CC4)sc3n2)c1	0	/	/	/	15%[46.1 µM]	/
Cc1ccccc1Nc1c(-c2ccsc2)nc2c(C)cccn12	-84*	/	6%[46.1 µM]	/	4%[46.1 µM]	/
CS(=O)(=O)N(Cc1ccc(Cl)cc1)c1ccc(C(=O)N2CCN(c3ccccc3)CC2)cc1	-6	?	?	/	-23%	5%
CCOC(=O)c1ccc(NC(=O)Nc2nc3ccccc3s2)cc1	-35	/	/	/	/	/
CC(=O)Nc1ccc(NC(=O)CN2C(=O)CCc3cc(S(=O)(=O)N4CCCCC4)ccc32)cc1	-2	/	/	/	2%[46.1 µM]	/
CCOC(=O)c1cc(-c2ccc(F)cc2)n(CCC(=O)NC2CCCCC2)c1C	0	/	/	/	5%[46.1 µM]	/
Cc1cccc(NC(=O)c2ccc(C(=O)c3ccccc3)cc2)n1	17	113%	-11%	88%	-26%	?
COc1ccc(C2c3c(oc4ccc(F)cc4c3=O)C(=O)N2Cc2ccc3c(c2)OCO3)cc1 (stereo not drawn)	-7	/	-2%[46.1 µM]	/	0%[46.1 µM]	/
Cc1noc(/C=C/N(C)C)c1S(=O)(=O)N1CCCC(C(=O)NCc2ccc(Cl)cc2)C1 (stereo not drawn)	-10	?	?	?	20%[14.3 µM]	/
COC(=O)CNC(c1ccccc1)c1cc(Br)ccc1NC(=O)c1ccc(Cl)cc1 (stereo not drawn)	-16	/	/	/	?	/
COc1ccc(C2c3[nH]c4ccccc4c3C[C@H]3C(=O)N(c4ccccc4C(=O)N4CCC[C@H]4C(=O)O)C(=O)N23)cc1 (stereo partly drawn)	17	?	/	9.3µM*	/	2%
COc1ccc(N(CC(=O)Nc2ccc(C)c(F)c2)S(=O)(=O)c2c(C)noc2C)cc1	50	?	/	13µM*	/	6%
CC1C(=O)N(Cc2cn(Cc3ccco3)nn2)CCS(=O)(=O)N1Cc1ccc(-c2ccncc2)cc1 (stereo not drawn)	5	/	/	/	-20%[46.1 µM]	/
